Most compounds without a hit are left out; they make up all but 5.9% or so of the library.
PRMT1 inh = PRMT1 methyltransferase inhibitors, primary screen, biochemical, fluorescence polarization; recombinant PRMT1, activity-based probe fluorescence polarization; AID 652257, 2013; inhibition, % at 2.79 µM; hit rate 1.3% among 370,000;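 active = inhibition above about 21% made by adding two undisclosed values, limit read from the data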
Rtt109 HAT inh = inhibitors of C. albicans Rtt109/Vps75 HAT, primary screen, biochemical, ThioGlo CoA-SH fluorescence, plate reader; purified Rtt109/Vps75, 4 h; Histone acetyltransferase RTT109 (Candida albicans (strain SC5314 / ATCC MYA-2876)), …; inhibition, % at 34.9 µM; hit rate 0.16% among 330,000;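 active = inhibition of at least 50% in every replicate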
Target sequence (Q5AAJ8 whole entry, looked up): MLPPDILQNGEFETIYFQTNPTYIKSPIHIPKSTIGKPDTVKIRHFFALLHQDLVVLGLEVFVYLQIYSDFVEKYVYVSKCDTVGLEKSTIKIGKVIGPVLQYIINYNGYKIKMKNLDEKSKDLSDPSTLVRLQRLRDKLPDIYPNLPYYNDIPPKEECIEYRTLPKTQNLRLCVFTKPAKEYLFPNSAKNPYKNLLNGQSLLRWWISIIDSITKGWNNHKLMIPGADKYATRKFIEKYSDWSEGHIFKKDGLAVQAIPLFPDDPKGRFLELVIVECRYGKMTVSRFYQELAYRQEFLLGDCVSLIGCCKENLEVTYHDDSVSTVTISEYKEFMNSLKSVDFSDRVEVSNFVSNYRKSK
ABHD5-PLIN5 inh = ABHD5-PLIN5 interaction inhibitors, primary screen, cell lysate, split luciferase complementation, luminescence; Perilipin-5 (Homo sapiens) + 1-acylglycerol-3-phosphate O-acyltransferase ABHD5 (Homo …; Split G. princeps luciferase complementation, 4 h; inhibition, % at 4 µM; hit rate 0.78% among 360,000;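 active = inhibition above the mean inhibition across every tested compound plus 3 SD, cut at about 22% in these data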
ALR inh = inhibitors of human ALR sulfhydryl oxidase, primary screen, biochemical, H2O2 detection, HRP-luminol luminescence, single point | FAD-linked sulfhydryl oxidase ALR (Homo sapiens), P55789 | purified ALR, DTT oxidation | inhibition, % (concentration not given with the values) | hit rate 3.8% among 290,000 | AID 485317, 2010;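 active = mean replicate inhibition above about 79%, with every replicate also reaching it, limit read from the data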
Target sequence (P55789 whole entry, looked up): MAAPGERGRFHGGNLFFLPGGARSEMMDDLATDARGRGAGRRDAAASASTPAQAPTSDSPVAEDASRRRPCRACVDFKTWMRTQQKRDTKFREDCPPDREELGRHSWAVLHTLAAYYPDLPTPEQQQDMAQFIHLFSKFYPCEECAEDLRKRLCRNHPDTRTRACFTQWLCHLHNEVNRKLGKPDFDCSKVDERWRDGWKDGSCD
LANA-H2B inh = blockers of LANA interaction with H2A/H2B – biochemical, FP readout, HTS, primary screen; Protein LANA1 (Human herpesvirus 8 type P (isolate GK18)), Q9QR71; cell-free LANA-H2A/H2B peptide, fluorescence polarization; inhibition, % (no concentration beside the values); hit rate 0.6% among 320,000; in the data active = inhibition mostly above about 10%, no sharp cut-off; inactive = mostly below about 6.7%
rCAG RNA binder = binders of r(CAG) RNA repeats, primary screen, biochemical, fluorescence. r(CAG) RNA repeat, TO-PRO-1 dye displacement fluorescence. inhibition, % at 3 µM. hit rate 1.3% among 370,000. AID 651821, 2012;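 active = inhibition above the plate cutoff, the mean of all test compounds on that plate plus 3 SD, cut at about 35% in these data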;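 note: higher means more dye released from RNA so lower well fluorescence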
Of the large screens only hits and unclear results are named; the others gave an inactive call.

Cc1ccccc1OCC(=O)Nc1ccc(S(=O)(=O)Nc2ccccn2)cc1	ALR inh 99
O=C1CC(=O)N(CCNc2ncc(C(F)(F)F)cc2Cl)C(=O)N1	rCAG RNA binder 51 (no result: ALR inh)
CN(C)c1ccc(/C=N/NC(=O)CCc2c[nH]c3ccccc23)cc1	ALR inh 98
O=C(O)CSCC(=O)Nc1cc(C(F)(F)F)ccc1Cl	Rtt109 HAT inh 66
CCOc1ccc(NC(=S)Nc2ccc3nsnc3c2)cc1	none
O=C(c1cccc(S(=O)(=O)Nc2ccccc2Cl)c1)N1CCCCCC1	none (no result: ALR inh)
CC1(C)Cc2nc(-c3ccccc3)nc(NNC(=O)c3ccco3)c2CO1	ALR inh 97
Cc1ccccc1Nc1c(-c2ccc(N3CCOCC3)cc2)nc2cnccn12	none (no result: ALR inh, LANA-H2B inh)
COc1ccc(CCn2c(N3CCOCC3)nc3c2c(=O)[nH]c(=O)n3C)cc1	ALR inh 99.2
CCC(CO)Nc1cccc2c1S(=O)(=O)N(Cc1cn(Cc3ccc(C(F)(F)F)cc3)nn1)Cc1ccccc1O2 (centres undefined)	none (no result: Rtt109 HAT inh, ABHD5-PLIN5 inh, ALR inh, LANA-H2B inh)
COc1ccc(-n2ccnc(SCC(=O)NC3CCCCC3)c2=O)cc1	ALR inh 98.3 (no result: PRMT1 inh, rCAG RNA binder)
Cc1cccc(Oc2ccc(N)cc2)c1	ALR inh 98
Cc1ccc(/C=C2\SC(=S)N(/N=C/c3cc([N+](=O)[O-])ccc3O)C2=O)o1	ALR inh 98 (no result: PRMT1 inh, rCAG RNA binder)
COc1ccc(NC(=O)Nc2ccc3nccnc3c2)cc1	ALR inh 100
Cc1ccccc1CN1CCCCC(NC(=O)c2c(F)cccc2F)C1=O (centres undefined)	none (no result: Rtt109 HAT inh, ABHD5-PLIN5 inh, ALR inh, LANA-H2B inh)
CCOP(=O)(OCC)C(C#N)=C1SCN(c2ccccc2)CS1	ALR inh 99.0
C[C@H]1[C@H](NC(=O)c2ccc(C(C)(C)C)cc2)CC[C@@]23CCCN2C(=O)CCC[C@@H]13	none (no result: Rtt109 HAT inh, ABHD5-PLIN5 inh, ALR inh, LANA-H2B inh, rCAG RNA binder)
Nc1cccc(CCc2ccncc2)c1	ALR inh 90.2
COc1ccc(N2CCN(C(CNS(C)(=O)=O)c3ccco3)CC2)cc1 (centres undefined)	ALR inh 92 (no result: Rtt109 HAT inh)
Cc1nc2sccn2c(=O)c1S(=O)(=O)N1CCN(c2ccccc2F)CC1	none (no result: Rtt109 HAT inh, ALR inh, LANA-H2B inh)
CCCOc1ccc(C(=O)NNC(=S)NC(=O)c2ccco2)cc1	none
CN1/C(=C/C2CC(=O)NC2=O)C(C)(C)c2ccccc21 (centres undefined)	ALR inh 98
Cn1c(Cc2ccccc2)nc(=O)c2ccccc21	none (no result: Rtt109 HAT inh, ALR inh, LANA-H2B inh)
CC(=O)NC1C(=O)N=C(SCC(=O)Nc2sc3c(c2C#N)CCCCCC3)NC1=O (centres undefined)	ALR inh 98.9
O=C(c1cccc(C(F)(F)F)c1)C1CCCN(C(=O)c2cc(C3CC3)[nH]n2)C1 (centres undefined)	ALR inh 86
Cc1ccc(C(=O)Nc2cccc([N+](=O)[O-])c2)cc1S(=O)(=O)Nc1cccc(C(=O)O)c1	none
Cc1ccc(-c2csc(CC(N)=O)n2)cc1	ALR inh 91
Cc1sc2ncnc(N/N=C/c3ccccc3O)c2c1C	ALR inh 91
COc1cc(/C=C2/C(=N)N3C(c4ccccc4)=CSC3=NC2=O)ccc1OCC(=O)O	ALR inh 99
COc1ccc(N2CC(NC(=O)Nc3ccccc3)CC2=O)cc1 (centres undefined)	none
CCN1CCN(Cc2c(O)ccc3c2O/C(=C\C=C\c2ccccc2OC)C3=O)CC1	none
CC(=O)O[C@@H]1C=C[C@@H](C#Cc2ccc(C(C)(C)C)cc2)O[C@@H]1COC(=O)NC(C)C	none (no result: Rtt109 HAT inh, ABHD5-PLIN5 inh, ALR inh, LANA-H2B inh)
CCOc1ccc(-n2ccnc(SCC(=O)Nc3ccc(CC)cc3)c2=O)cc1	ALR inh 98.6
CCOc1ccc(/C=C2\SC(=S)N(C(C(=O)O)c3ccccc3)C2=O)cc1OC (centres undefined)	none
O=C(CSc1cccc[n+]1[O-])Nc1cc(Cl)ccc1[N+](=O)[O-]	none
Cc1c(C(=O)Nc2ccc(S(=O)(=O)Nc3ncccn3)cc2)oc2ccc(Cl)cc12	none
COc1ccc(NS(=O)(=O)c2ccc(Oc3cccc(C(=O)O)c3)cc2)cc1	none
CCCNC(=O)C1(C)CCCN(C(=O)c2cc(F)ccc2C)C1 (centres undefined)	none (no result: Rtt109 HAT inh, ALR inh, LANA-H2B inh)
C[C@H]1c2cccc(O)c2C(O)=C2C(=O)[C@]3(O)C(O)=C(C(N)=O)C(=O)[C@@H](N(C)C)[C@@H]3[C@@H](O)[C@@H]21	none (no result: PRMT1 inh, rCAG RNA binder)
COc1cccc(-c2ncn(CCc3ccccc3OC)c2CC(C)C)c1	none (no result: Rtt109 HAT inh, ABHD5-PLIN5 inh, ALR inh, LANA-H2B inh)
CCOC(=O)/C=C1\Nc2ccccc2OC1=O	ALR inh 93
CCC(=O)Nc1ccc2c(c1)C(=O)N(C)[C@@H]1CC[C@@H](CC(=O)OC)O[C@H]1CO2	none (no result: Rtt109 HAT inh, ABHD5-PLIN5 inh, ALR inh, LANA-H2B inh)
CC1CCCCN1CC(=O)Nc1ccc(Oc2ccccc2)cc1 (centres undefined)	none
C/C=C/Cn1c(SCCCc2ccccc2)nc2c1c(=O)[nH]c(=O)n2C	none
O=C(NCc1ccco1)C1C(=O)Nc2ccccc2C(=O)N1C1CCCCC1 (centres undefined)	none (no result: Rtt109 HAT inh, ALR inh, LANA-H2B inh)
COc1ccc(Cn2cc(COC(=O)N3CCOCC3)nn2)cc1	none (no result: Rtt109 HAT inh, ABHD5-PLIN5 inh, ALR inh, LANA-H2B inh)
CN1c2ccccc2C(C)(C)[C@]12C=Cc1cc(O)ccc1O2	ALR inh 88
COc1ccc(C(=O)C2CCCN(Cc3cnc(N4CCCC4)s3)C2)cc1OC (centres undefined)	ALR inh 98
Cc1ccc(N/N=C/c2ccncc2)cc1	ALR inh 99.2
O=C1NC[C@@H](CCCCN2CCN(CC3CCCCC3)C(=O)C2=O)N(CC2CCCCC2)C1=O	none (no result: Rtt109 HAT inh, ALR inh, LANA-H2B inh)
CC(C)(C)c1nnc2sc(SCCN3C(=O)c4ccccc4C3=O)nn2c1=O	ALR inh 99
O=C(c1cc2cc(Br)ccc2o1)N1CCOCC1	none (no result: ALR inh)
Cc1cccnc1C(NC(=O)C1CCN(Cc2ccc(Oc3ccccc3)cc2)CC1)c1ccc(F)cc1 (centres undefined)	none (no result: Rtt109 HAT inh, ALR inh, LANA-H2B inh)
CSC(=NC#N)N1CCN(c2ccccc2)CC1	ALR inh 76
O=C(CSc1ncnc2ccccc12)Nc1ccc2c(c1)OCO2	ALR inh 98
COc1ccc(C(=O)C[C@@H]2OC3CCCCC3N2S(=O)(=O)c2ccc(C)cc2)cc1OC (some centres undefined)	none (no result: Rtt109 HAT inh, ALR inh, LANA-H2B inh)
CC(C)OC(=O)/C=C1\C[C@@H](c2ccccc2C(F)(F)F)O[C@@H](c2ccccc2C(F)(F)F)O1	none (no result: Rtt109 HAT inh, ALR inh, LANA-H2B inh)
N#C/C(=C\c1cc2c(cc1Br)OCO2)C(=O)NCC1CCCO1 (centres undefined)	ALR inh 97.6
OC1c2c(F)cccc2N=C2CCCCN21 (centres undefined)	none (no result: Rtt109 HAT inh, ALR inh, LANA-H2B inh)
Cc1occc1C(=O)NNC(=S)Nc1cccc([N+](=O)[O-])c1	ALR inh 98
Cc1cc(NS(=O)(=O)c2ccc(NC(=O)CCCOc3ccccc3C)cc2)nc(C)n1	ALR inh 99
COC(=O)c1cccc(CN2C(=O)C(C)Oc3ccc(C)cc32)c1 (centres undefined)	none (no result: Rtt109 HAT inh, ALR inh, LANA-H2B inh)
